Values joined by “and” are separate entries in the source; they are usually repeats but may differ in a detail not shown here. Equal values may be shown once. Results filed as inconclusive are left out. The source holds several records for some structures; these can differ, active in one and inactive in another. Active and inactive are the calls of the source. How the source made its calls: active means hit-call score of the fitted dose curve at least 0.9, where 1 is the maximum; inconclusive means response in the unintended direction; inactive means score below 0.9.
Assay: TOX21_p53_BLA_p5_viability: Viability Assessment in the Tox21 HCT-116 p53 Agonism Beta-lactamase Assay, Phase 5 (AID 2283600)
Source text: TOX21_p53_BLA_p5 is a cell-based, single-readout assay that uses HCT116, a human intestinal cell line, […] in a 1536-well plate.TOX21_p53_BLA_p5_viability is an assay readout measuring cellular ATP content and detected with CellTiter-Glo Luciferase-coupled ATP quantitation.TOX21_p53_BLA_p5_viability used a type of viability reporter where loss-of-signal activity can be used to understand changes in the cell viability. Furthermore, this assay endpoint can be referred to as a secondary readout, because this assay has produced multiple assay endpoints where this one serves a viability function. To generalize the intended target to other relatable targets, this assay endpoint is annotated to the cell cycle intended target family, where the subfamily is cytotoxicity.
Thawing Method: Place 14 mL of pre-warmed thaw medium into a 15 mL of conical tub. Remove the vial of cells to be thawed from liquid nitrogen and thaw rapidly by placing at 37C in a water bath with gentle agitation for 1-2 minutes. Decontaminate the vial by wiping with 70% ethanol before opening in a biological safety cabinet. Transfer the vial contents drop-wise into 14 mL of thaw medium in a sterile 15-mL conical tub. Centrifuge cells at 900 rpm for 4 minutes and resuspend in thaw medium. Transfer contents to the T75 tissue culture flask containing Thaw Medium and place flask in a humidified 37C/5% CO2 incubator. Switch to growth medium at first passage.Propagation Method: Aspirate medium, rinse once in DPBS, add 0.25% Trypsin/EDTA and swirl to coat the cell evenly. Add an equal volume of Growth Medium to inactivate Trypsin after 2-3 minutes incubation at 37C. Centrifuge cells at 900 rpm for 4 minutes and resuspend in growth medium. Cell should be passage or fed at least twice a week.Assay Protocol: Harvest cells from culture in growth medium and resuspend in assay medium. 2.2 Dispense 4000 cells/5 uL/well into 1536-well black/clear bottom plates using a Multidrop dispenser. After the cells were incubated at 37C for 5 hours, 23 nL of compounds dissolved in DMSO were transferred to the assay plate by a PinTool resulting in a 217-fold dilution. Incubate the plates for 16 hours at 37C, 5% CO2. Add 1 uL of 6X LiveBLAzer FRET B/G (CCF4-AM) Substrate Mixture to each well using a BioRAPTR dispenser and incubate the plates at room temperature for 2 hours. Measure fluorescence intensity at 460 and 530 nm emission and 405 nm excitation by an Envision detector. Data is expressed as the ratio of 460nm/530nm emissions. Add 4 uL of Cell-titer Glo to each well using BioRAPTR and incubate the plates at room temperature for […]. For cell viability readout that measures cytotoxicity, 4 ul/well of CellTiter-Glo reagent was added into the assay plates using a Flying Reagent Dispenser. After 30 min incubation at room temperature, the luminescence intensity in the plates was measured using a ViewLux plate reader.

| SMILES | outcome | AC50 |
| --- | --- | --- |
| Cc1c2ccccc2c(C)c2c1ccc1ccccc12 | inactive |  |
| CCN(Cc1cccnc1)C(=O)c1cccc(Cl)c1[C@]1(C)C(=O)N(Cc2ccc(OC)cc2OC)c2ccc(Cl)cc21 | inactive |  |
| CCCCCCCCOC(=O)c1cc(O)c(O)c(O)c1 |  | 42.6 µM (active) |
| CCCCOC(=O)c1ccc(O)cc1 | inactive |  |
| O=C1O[C@H]([C@@H](O)CO)C(O)=C1O | inactive |  |
| Clc1ccccc1C(c1ccccc1)(c1ccccc1)n1ccnc1 | inactive | 85.1 µM (active) |
| O=C1CCC(C2CCCCC2)CC1 | inactive |  |
| COc1ccc2cc(S(=O)(=O)N[C@H](CC(=O)N[C@H](Cc3ccc(CN4[C@H](C)CCC[C@@H]4C)cc3)C(=O)N(C)C(C)C)c3ccc4c(c3)OCO4)ccc2c1 |  | 56.7 µM (active) |
| Cc1cc2c(cc1C(F)(F)F)N(C(=O)Nc1ccc(Oc3cccnc3C)nc1)CC2 | inactive |  |
| CC(C)(c1cc(Br)c(O)c(Br)c1)c1cc(Br)c(O)c(Br)c1 |  | 44 µM (active) and 57 µM (active) and 63.6 µM (active) |
| Cc1ccc2oc(CN(Cc3ccccc3)C(=O)Nc3c(F)cc(F)cc3F)c(-c3ccc(Cl)cc3)c2c1 | inactive |  |
| Cc1cccc2ccccc12 | inactive |  |
| CCN(CC)C(=O)c1cc(S(=O)(=O)Cc2ccccc2)c(N2CCC(c3ccccc3)CC2)cc1N(CC)CCN(C)C |  | 40.1 µM (active) |
| CCCCCCCCCC(=O)O | inactive |  |
| CN1C(=O)CC[C@H]1c1cccnc1 | inactive |  |
| O=c1[nH]sc2ccccc12 | inactive |  |
| CC(C)(C)c1cc(/C=C2\SC(N)=NC2=O)cc(C(C)(C)C)c1O |  | 76.4 µM (active) |
| CCOC(=O)O[C@H](C)OC(=O)c1ccc2c(c1)cc(C(=O)NC1CCN(C(C)C)CC1)n2Cc1cc(-c2ccc(Cl)s2)on1 |  | 72.9 µM (active) |
| CCCCCCCCCCCC[N+](C)(C)C | inactive |  |

| SMILES | outcome | AC50 |
| --- | --- | --- |
| CC1(C)NC(=O)N(c2ccc([N+](=O)[O-])c(C(F)(F)F)c2)C1=O | inactive |  |
| O=c1c(-c2ccc(O)cc2)coc2cc(O)cc(O)c12 | inactive |  |
| Cc1oc2c(NC(=O)c3c(Cl)cccc3Cl)cccc2c1C(C)(C)O | inactive |  |
| CC(C)(C)c1csc(-c2cc3cc(OCc4ccccc4CC(=O)O)ccc3o2)n1 | inactive |  |
| CCN(Cc1cccc(S(=O)(=O)O)c1)c1ccc(C(=C2C=CC(=[N+](CC)Cc3cccc(S(=O)(=O)O)c3)C=C2)c2ccccc2S(=O)(=O)[O-])cc1 | inactive |  |
| O=C=NCCCCCCN=C=O | inactive |  |
| Cc1ncc(CO)c(CO)c1O | inactive |  |
| NCc1cccc(C2CCN(C(=O)c3ccc(C#Cc4ccccc4F)o3)CC2)c1 | inactive |  |
| c1ccc(C[n+]2cccc3ccccc32)cc1 | inactive |  |
| Cc1cc(F)ccc1-c1cc(N2CC[C@@H](O)[C@H]2CO)ncc1N(C)C(=O)C(C)(C)c1cc(C(F)(F)F)cc(C(F)(F)F)c1 |  | 23.7 µM (active) |
| CN1C(=O)N(c2ccccc2Br)Cc2cnc(Nc3ccc4c(c3)OCC(CO)O4)nc21 (stereo not given) | inactive |  |
| Cc1ccc(C(C)C)cc1 | inactive |  |
| CC/C(=C(/CC)c1ccc(O)cc1)c1ccc(O)cc1 | inactive | 75.1 µM (active) |
| Cc1occc1C(=O)Nc1ccc(C(=O)N2CCC(F)(F)/C(=C\C(=O)N3CCC(N4CCCCC4)CC3)c3ccccc32)cc1 | inactive |  |
| O=C(O)Cc1cc(I)c(Oc2ccc(O)c(I)c2)c(I)c1 | inactive | 21.8 µM (active) |
| CO[C@H]1/C=C/O[C@@]2(C)Oc3c(C)c(O)c4c(O)c(c(/C=N/N5CCN(C)CC5)c(O)c4c3C2=O)NC(=O)/C(C)=C\C=C\[C@H](C)[C@H](O)[C@@H](C)[C@@H](O)[C@@H](C)[C@H](OC(C)=O)[C@@H]1C | inactive |  |
| COc1cc(C(=O)NC2CCN(C)CC2)ccc1Nc1ncc2c(n1)N(C1CCCC1)CC(F)(F)C(=O)N2C |  | 68.8 µM (active) |
| CCCCCCCCCCCCO | inactive |  |

Source: PubChem BioAssay (EPA / NIEHS)
